First the molecules themselves.
B1: 77 (nucleosome)
DNA 1: ATCCTGGAGAATCCCGGTGCCGAGGCCGCTCAATTGGTCGTAGACAGCTCTAGCACCGCTTAAACGCACGTACGCGCTGTCAAGGCCATTTTAACCGCCAAGGGGATTACTCCCTAGTCTCCAGGCACGTGTCAGATATATACATCCTGTGAT
DNA 2: ATCACAGGATGTATATATCTGACACGTGCCTGGAGACTAGGGAGTAATCCCCTTGGCGGTTAAAATGGCCTTGACAGCGCGTACGTGCGTTTAAGCGGTGCTAGAGCTGTCTACGACCAATTGAGCGGCCTCGGCACCGGGATTCTCCAGGAT
modifications: reconstituted with mouse histones H2A, H2B, H3.3 and H4
B2: 79 (nucleosome)
DNA 1: B1 DNA 1 with A82T, A83C, G84A, G85A, C86G, C87G, A88C, T89C, T90A
DNA 2: B1 DNA 2 with A64T, A65G, T66G, G67C, G68C, C69T, C70T, T71G, T72A
modifications: reconstituted with mouse histones H2A, H2B, H3.3 and H4
B3: 80 (nucleosome)
DNA 1: B1 DNA 1 with A82C, A83T, G84C, G85A, C86A, C87G, A88G, T89C, T90C, T91A
DNA 2: B1 DNA 2 with A63T, A64G, A65G, T66C, G67C, G68T, C69T, C70G, T71A, T72G
modifications: reconstituted with mouse histones H2A, H2B, H3.3 and H4
B4: 73 (nucleosome)
DNA 1: ATCCTGGAGAATCCCGGTGCCGAGGCCGCTCAATTGGTCGTAGACAGCTCTAGCACCGCTTAAACGCACGTACGCTCAAGGCCACGCGTTTTAACCGCCAAGGGGATTACTCCCTAGTCTCCAGGCACGTGTCAGATATATACATCCTGTGAT
DNA 2: ATCACAGGATGTATATATCTGACACGTGCCTGGAGACTAGGGAGTAATCCCCTTGGCGGTTAAAACGCGTGGCCTTGAGCGTACGTGCGTTTAAGCGGTGCTAGAGCTGTCTACGACCAATTGAGCGGCCTCGGCACCGGGATTCTCCAGGAT
modifications: reconstituted with mouse histones H2A, H2B, H3.3 and H4
B5: 78 (nucleosome)
DNA 1: B1 DNA 1 with C81T, A82C, G84A, C86G, A88C, T89A
DNA 2: B1 DNA 2 with A65T, T66G, G68C, C70T, T72G, G73A
modifications: reconstituted with mouse histones H2A, H2B, H3.3 and H4
B6: 75 (nucleosome)
DNA 1: B1 DNA 1 with G79C, T80A, C81A, A82G, A83G, G84C, G85C, C86A, A88G
DNA 2: B4 DNA 2 with C68T, T70G, G71C, G72C, C73T, C74T, T75G, T76A, A78C
modifications: reconstituted with mouse histones H2A, H2B, H3.3 and H4
B7: 76 (nucleosome)
DNA 1: B1 DNA 1 with G79T, T80C, C81A, A83G, G85C, C87A, A88G
DNA 2: B1 DNA 2 with T66C, G67T, C69G, T71C, G73T, A74G, C75A
modifications: reconstituted with mouse histones H2A, H2B, H3.3 and H4
B8: 74 (nucleosome)
DNA 1: B4 DNA 1 with T76G, C77T, A78C, G80A, C82G, A84C, C85A
DNA 2: B4 DNA 2 with G69T, T70G, G72C, C74T, T76G, G77A, A78C
modifications: reconstituted with mouse histones H2A, H2B, H3.3 and H4

Substitutions are numbered along the chain they refer to. Numbers in names are those of the source.

The first assay addresses NR5A2 wild type;histone octamer (Homo sapiens;, UniProt O00482;C0HKE1;Q6ZWY9;P84244;P62806 1-541;2-130;2-126;2-136;2-103, |). Description: SeEN-seq (EMSA of nucleosome library followed by sequencing); 0.8 uM human NR5A2; 20 mM Tris-HCl pH 7.5, 120 mM NaCl, 1 mM MgCl2, 10 uM ZnCl2, 1 mM DTT, 100 ug/ml BSA, room temperature, 30 min; 0.1 uM nucleosome library; high values mean tight binding. Background: Mobility shift assays separate free from complexed probe on a gel.
In the case of B1, the binding signal was 1.48 log2 enrichment (bound/unbound, relative to Widom 601).

On to B2, for which the binding signal is 1.33 log2 enrichment (bound/unbound, relative to Widom 601).

As to B3, the binding signal is 0.765 log2 enrichment (bound/unbound, relative to Widom 601).

With B4, the binding signal is 1.28 log2 enrichment (bound/unbound, relative to Widom 601).

In the case of B5, the binding signal is 1.77 log2 enrichment (bound/unbound, relative to Widom 601).

With B6, the binding signal is 1.29 log2 enrichment (bound/unbound, relative to Widom 601).

Consider B7, for which the binding signal is 1.83 log2 enrichment (bound/unbound, relative to Widom 601).

As to B8, the binding signal is 1.21 log2 enrichment (bound/unbound, relative to Widom 601).

The target of another assay is mouse Nr5a2 wild type;histone octamer (Mus musculus;, UniProt P45448;C0HKE1;Q6ZWY9;P84244;P62806 1-560;2-130;2-126;2-136;2-103, |). Description: SeEN-seq (EMSA of nucleosome library followed by sequencing); 1.2 uM mouse Nr5a2; 20 mM Tris-HCl pH 7.5, 120 mM NaCl, 1 mM MgCl2, 10 uM ZnCl2, 1 mM DTT, 100 ug/ml BSA, room temperature, 30 min; 0.1 uM nucleosome library; high values mean tight binding.
As for B1, the binding signal was 1.71 log2 enrichment (bound/unbound, relative to Widom 601).

Consider B2, for which the binding signal is 1.29 log2 enrichment (bound/unbound, relative to Widom 601).

Take B3: the binding signal is 0.924 log2 enrichment (bound/unbound, relative to Widom 601).

For the molecule B4, the binding signal is 1.51 log2 enrichment (bound/unbound, relative to Widom 601).

For the molecule B5, the binding signal was 2.13 log2 enrichment (bound/unbound, relative to Widom 601).

With B6, the binding signal is 1.36 log2 enrichment (bound/unbound, relative to Widom 601).

Take B7: the binding signal is 2.16 log2 enrichment (bound/unbound, relative to Widom 601).

In the case of B8, the binding signal is 1.39 log2 enrichment (bound/unbound, relative to Widom 601).

The values are drawn from article PMC11102866, “Nucleosome-bound NR5A2 structure reveals pioneer factor mechanism by DNA minor groove anchor competition”.
